Reference: PubChem BioAssay (NCATS)
Values joined by “and” are separate entries in the source; they are usually repeats but may differ in a detail not shown here. Identical values can stand only once. Results filed as inconclusive are left out. A call without a number means that no potency is given here. A number with no mark means an inactive call. Active and inactive are the calls of the source. Calls come from the whole dose curve; as a rule, active = well fitted curve in the direction sought with a large enough effect; inconclusive = small, poorly fitted or top-dose-only effect, or another doubt; inactive = no such curve, though single readings can be large; an effect the other way counts as inactive or inconclusive.

Legend:
[1] = system: KB-3-1; assay: Cytotoxic Profiling of Annotated Libraries Using Quantitative High-Throughput Screening (AID 1296008); settings: Five cell lines viability, CellTiter-Glo ATP luminescence, 48-72 h; max response: active compounds read low; note: nearly all actives have a fitted effect of over 60% in size
Procedure, shortened: (§1)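 Cells exposed to compounds for 48 or 72 hr at 37 degrees Celsius. Viability read as ATP-coupled luminescence with CellTiter-Glo after 10 min at room temperature.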

[2] = system: MCC-26; assay: qHTS assay to identify novel small-molecules to repurpose for Merkel cell carcinoma treatment (AID 1296009); settings: MCC and control cell lines, CellTiter-Glo viability, 72 h; series mostly up to 46 µM; note: nearly all actives have a fitted effect of over 60% in size
Procedure, shortened: (§2)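 CellTiter-Glo luminescence after 72 hr compound exposure at 37 degree celsius gave cell viability. Libraries NPC and MIPE were run as 8- and 11-point dose responses; RLUs normalized to DMSO (negative) and no-cell (cytotoxicity) controls.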

[3] = system: NIH3T3; assay: as above; settings: MCC and control cell lines, CellTiter-Glo viability, 72 h; series mostly up to 44.8 µM
Procedure, shortened: as §2

[4] = system: UISO; assay: as above; settings: MCC and control cell lines, CellTiter-Glo viability, 72 h; series mostly up to 46 µM
Procedure, shortened: as §2

[5] = system: WaGa; assay: as above; settings: MCC and control cell lines, CellTiter-Glo viability, 72 h; series mostly up to 46 µM
Procedure, shortened: as §2

[6] = system: C33A; assay: Primary qHTS to identify gynecologic anti-cancer compounds using libraries of approved drugs and bioactive compounds (AID 1345084); settings: Gynecologic cancer cell panel viability, ATPlite luminescence, 48 h; series mostly up to 57.5 µM; note: nearly all actives have a fitted effect of over 55% in size
Procedure, shortened: (§3)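 Cells, 1,000 per well, plated 16 h, then exposed 48 h at 37 C to compounds. Viability by ATPlite luminescence after 15 min at room temperature.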

[7] = system: CASKI; assay: as above; settings: Gynecologic cancer cell panel viability, ATPlite luminescence, 48 h; series mostly up to 57.5 µM
Procedure, shortened: as §3

[8] = system: Es-2; assay: as above; settings: Gynecologic cancer cell panel viability, ATPlite luminescence, 48 h; series mostly up to 57.5 µM
Procedure, shortened: as §3

[9] = system: HeLa; assay: as above; settings: Gynecologic cancer cell panel viability, ATPlite luminescence, 48 h; series mostly up to 57.5 µM
Procedure, shortened: as §3

[10] = system: JEG-3; assay: as above; settings: Gynecologic cancer cell panel viability, ATPlite luminescence, 48 h; series mostly up to 57.5 µM
Procedure, shortened: as §3

[11] = system: PA-1; assay: as above; settings: Gynecologic cancer cell panel viability, ATPlite luminescence, 48 h; series mostly up to 57.5 µM
Procedure, shortened: as §3

[12] = system: MKL-1; assay: qHTS assay to identify novel small-molecules to repurpose for Merkel cell carcinoma treatment (AID 1296009); settings: MCC and control cell lines, CellTiter-Glo viability, 72 h; series mostly up to 46 µM; note: nearly all actives have a fitted effect of over 60% in size
Procedure, shortened: as §2

[13] = system: MKL-2; assay: as above; settings: MCC and control cell lines, CellTiter-Glo viability, 72 h; series mostly up to 46 µM
Procedure, shortened: as §2

[14] = system: NIH3T3; assay: Cytotoxic Profiling of Annotated Libraries Using Quantitative High-Throughput Screening (AID 1296008); settings: Five cell lines viability, CellTiter-Glo ATP luminescence, 48-72 h; max response: active compounds read low; note: nearly all actives have a fitted effect of over 60% in size
Procedure, shortened: as §1

[15] = system: HACAT; assay: qHTS assay to identify novel small-molecules to repurpose for Merkel cell carcinoma treatment (AID 1296009); settings: MCC and control cell lines, CellTiter-Glo viability, 72 h; at 44.8 µM (top of the series) unless noted; note: nearly all actives have a fitted effect of over 60% in size
Procedure, shortened: as §2

[16] = system: MCC-13; assay: as above; settings: MCC and control cell lines, CellTiter-Glo viability, 72 h; series mostly up to 46 µM
Procedure, shortened: as §2

[17] = system: Hek293T; assay: Primary qHTS to identify gynecologic anti-cancer compounds using libraries of approved drugs and bioactive compounds (AID 1345084); settings: Gynecologic cancer cell panel viability, ATPlite luminescence, 48 h, control line for the selectivity index; series mostly up to 57.5 µM; note: nearly all actives have a fitted effect of over 55% in size
Procedure, shortened: as §3

[18] = system: OV90; assay: as above; settings: Gynecologic cancer cell panel viability, ATPlite luminescence, 48 h; series mostly up to 57.5 µM
Procedure, shortened: as §3
Potency is the fitted concentration of half-maximal effect.

C[C@@]1(C(=O)Nc2ccc(F)nc2)CCCN1c1nc(Nc2cc(C3CC3)[nH]n2)c2cccn2n1
max response [1]: -30.1% | Potency [2]: 16.6 µM (active) | Potency [3]: 4.61 µM (active) | Potency [4]: 0.0833 µM (active) | Potency [5]: 3.32 µM (active) | Potency [6]: inactive | Potency [7]: 14.1 µM (active) | Potency [8]: inactive | Potency [9]: 3.98 µM (active) | Potency [10]: inactive | Potency [11]: 5.01 µM (active)

CC[C@]1(O)C[C@H]2CN(CCC3=c4ccccc4=N[C]3[C@@](C(=O)OC)(c3cc4c(cc3OC)N(C)[C@H]3[C@@](O)(C(N)=O)[C@H](O)[C@]5(CC)C=CCN6CC[C@]43[C@@H]65)C2)C1
Potency [1]: 0.0059 µM (active) | Potency [12]: 0.0037 µM (active) | Potency [13]: 0.0469 µM (active)

CCC(=C(CC)c1ccc(O)cc1)c1ccc(O)cc1
max response [14]: -12.1% | outcome [15]: inactive | Potency [16]: inactive | Potency [2]: inactive | Potency [12]: inactive

CCCCCCCCCCCCCC(=O)N[C@H](CO)[C@H](O)c1ccc([N+](=O)[O-])cc1
max response [1]: 5.57% | Potency [16]: inactive | Potency [12]: inactive | Potency [13]: inactive | Potency [4]: inactive | Potency [5]: inactive

CC[C@H](C)n1cc(C)c2c(C(=O)NCc3c(C)cc(C)[nH]c3=O)cc(-c3ccc(N4CCNCC4)nc3)cc21
outcome [14]: inactive | outcome [15]: inactive | Potency [16]: inactive | Potency [2]: inactive | Potency [12]: inactive | Potency [13]: inactive | Potency [3]: inactive | Potency [4]: inactive | Potency [5]: inactive

CN(C)S(=O)(=O)c1ccc2c(c1)C(=Cc1cc3c([nH]1)CCCC3)C(=O)N2
max response [1]: -0.966% | Potency [16]: inactive | Potency [2]: inactive | Potency [13]: inactive | Potency [4]: inactive | Potency [5]: inactive

NS(=O)(=O)c1ccc(Nc2nc(OCC3CCCCC3)c3[nH]cnc3n2)cc1
Potency [1]: 14.8 µM (active) | Potency [16]: inactive | Potency [2]: inactive | Potency [13]: inactive | Potency [4]: 2.35 µM (active) | Potency [6]: inactive | Potency [7]: inactive | Potency [8]: inactive | Potency [9]: inactive | Potency [17]: inactive | Potency [10]: inactive | Potency [18]: inactive | Potency [11]: inactive

O=C(Nc1ncc(SCCN2CCCC2)s1)[C@]1(c2ccc(S(=O)(=O)C3CC3)cc2)C[C@@H]1C1CCCCC1
Potency [14]: 23.5 µM (active) | Potency [16]: inactive | Potency [2]: inactive

COc1ccc(-c2cc3nccn3c(Nc3ncccc3C(N)=O)n2)cc1OC
max response [1]: -9.74% | Potency [16]: inactive | Potency [2]: inactive | Potency [12]: inactive | Potency [13]: inactive | Potency [5]: inactive | Potency [6]: inactive | Potency [7]: inactive | Potency [8]: inactive | Potency [17]: inactive | Potency [18]: inactive | Potency [11]: 3.55 µM (active)

COc1c(C)c2c(c(O)c1CC=C(C)CCC(=O)O)C(=O)OC2
Potency [14]: 3.72 µM (active) | Potency [12]: 4.69 µM (active) | Potency [13]: 2.09 µM (active) | Potency [4]: 9.35 µM (active) | Potency [5]: 3.32 µM (active)

C[C@@H](N)c1ccc(C(=O)Nc2ccnc3[nH]ccc23)cc1
Potency [14]: 23.5 µM (active) and 16.4 µM (active) | Potency [2]: inactive | Potency [12]: inactive | Potency [13]: inactive | Potency [9]: 17.8 µM (active) | Potency [10]: inactive | Potency [18]: inactive

Cc1c(-c2cccc3c(CCCOc4cccc5ccccc45)c(C(=O)O)n(Cc4cccnc4)c23)c(COc2ccc(N3CCN([S+](=O)([O-])N(C)C)CC3)cc2)nn1C
max response [14]: -4.88% | Potency [16]: inactive | Potency [2]: inactive | Potency [12]: inactive | Potency [13]: inactive | Potency [4]: inactive | Potency [5]: inactive

Cn1cnc(-c2cc3nccc(Oc4ccc(NC(=S)NC(=O)Cc5ccccc5)cc4F)c3s2)c1
Potency [14]: 11.8 µM (active) and 13 µM (active) | Potency [16]: inactive | Potency [12]: inactive | Potency [13]: inactive | Potency [4]: 18.7 µM (active) | Potency [5]: inactive | Potency [6]: inactive | Potency [7]: inactive | Potency [8]: inactive | Potency [17]: inactive | Potency [10]: inactive | Potency [18]: inactive

COc1cc2nc(-c3cc(F)ccc3O)nc(N[C@@H]3CNC[C@@H]3C(C)(C)O)c2cc1OC
Potency [1]: 16.6 µM (active) | Potency [16]: 20.9 µM (active) | Potency [13]: 9.35 µM (active)

CCC(C)SSc1ncc[nH]1 (centres undefined)
max response [14]: -14.8% | outcome [15]: inactive | Potency [2]: inactive | Potency [13]: 16.6 µM (active) | Potency [5]: 23.5 µM (active)

O=C1NC(=O)C(=Cc2ccc(-c3ccc(F)cc3O)o2)S1
max response [14]: -4.39% | Potency [16]: inactive | Potency [2]: inactive | Potency [12]: inactive | Potency [4]: inactive

CC(C)C[C@H](NC(=O)c1cc2ccccc2s1)C(=O)N1CCN(C(=O)[C@H](CO)NS(=O)(=O)c2ccc(Cl)cc2Cl)CC1
max response [14]: -5.73% | Potency [16]: inactive | Potency [2]: inactive | Potency [12]: inactive | Potency [13]: inactive | Potency [5]: inactive

Nc1nc(Cl)nc2c1ncn2[C@@H]1O[C@H](CO)[C@@H](O)[C@H]1F
Potency [14]: 0.166 µM (active) | Potency [2]: 0.59 µM (active) | Potency [12]: 0.0132 µM (active) | Potency [5]: inactive

CC1=C[C@@H]2[C@@H]([C@@H](O)C[C@@]3(C)[C@H]2C[C@@H](C)[C@]3(O)C(=O)CO)[C@@]2(C)Cc3cnn(-c4ccccc4)c3C=C12
Potency [14]: 14.6 µM (active) | Potency [16]: inactive | Potency [2]: inactive | Potency [12]: inactive | Potency [13]: inactive | Potency [4]: inactive | Potency [5]: inactive | Potency [7]: inactive

CCNC(=O)Nc1ccc(Oc2ncnc(N)c2C=NOC)cc1Cl
max response [14]: 4.69% | outcome [15]: inactive | Potency [16]: inactive | Potency [2]: inactive | Potency [12]: inactive | Potency [13]: inactive | Potency [4]: inactive | Potency [5]: inactive

O=C(C=Cc1ccc(O)cc1)c1ccc(O)cc1O
max response [14]: -8.95% | outcome [15]: inactive | Potency [16]: inactive | Potency [2]: inactive | Potency [12]: inactive | Potency [5]: inactive
